Here are results for 14 molecules from PubChem BioAssay (NCI).

Experiment in all cases: NCI-60 one-dose screen, 48 h (100 = growth as untreated, 0 = no growth, -100 = all killed)
The test system of one test is NCI-H23 lung. As to conditions: 10 µM unless noted.
In another test the test system is NCI-H226 lung. As to conditions: 10 µM unless noted.
Another test deals with NCI-H322M lung. As to conditions: 10 µM unless noted.
For the next test, the system named is HOP-62 NSCLC. Particulars: 10 µM unless noted.
Another test deals with NCI-H460 lung. Particulars: 10 µM unless noted.
A further test concerns HOP-92 NSCLC. Particulars: 10 µM unless noted.
The next test concerns A549/ATCC NSCLC. As to conditions: 10 µM unless noted.
A further test has as its system 786-0 renal. Particulars: 10 µM unless noted.
A further test has as its system COLO 205 colon. Particulars: 10 µM unless noted.
For another test, the system named is NCI-H522 lung. Particulars: 10 µM.

This is part of a sample that, as a whole, favours compounds with a hit. Of some 83,000 tested, about 20% had one in any assay.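 48-hour exposure, single concentration, 96-well plates; percent growth endpoint where 0 means no net growth. Active: below 10.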 Values without a mark were called inactive. Calls of active or inactive are those of the source.

For `O=C(CSc1ncc(-c2ccccc2)n1-c1ccccc1)Nc1ccc(-c2nc3ccccc3s2)cc1`, the growth in the test on NCI-H23 lung is 62.6%; in the test on NCI-H226 lung, 103%; in the test with NCI-H322M lung it was 90.1%; with HOP-62 NSCLC, 73.1%; in the test with NCI-H460 lung, 36.3%; in the test on HOP-92 NSCLC, 95.6%. Besides, the figures for the growth with A549/ATCC NSCLC, with 786-0 renal and in the test with COLO 205 colon were 20.3%, 69.8% and 103%, respectively.
With `COc1cccc(-c2nc(-c3ccc(N)cc3)co2)c1`, the growth with NCI-H23 lung is 106%; in the test with NCI-H226 lung, 94.2%; in the test on NCI-H322M lung, 102%; with HOP-62 NSCLC, 108%; with NCI-H460 lung it was 115%; in the test with HOP-92 NSCLC, 86.8%. Moreover, the growth in the test on A549/ATCC NSCLC is 84.9%; in the test with 786-0 renal it was 94.4%; in the test with COLO 205 colon, 141%.
With `NS(=O)(=O)c1ccc(-n2ncc3c(SCc4ccccc4)ncnc32)cc1`, the growth in the test with NCI-H23 lung is 100%; in the test with NCI-H226 lung, 99.8%; with NCI-H322M lung, 87.7%; with HOP-62 NSCLC, 66.9%; with NCI-H460 lung, 105%; with HOP-92 NSCLC, 43%. For the same molecule, the growth in the test with A549/ATCC NSCLC was 80.8%; in the test on 786-0 renal, 85.1%; in the test with COLO 205 colon, 110%.
In the case of `O=C1NCCc2c1noc2-c1ccccc1`, the growth with NCI-H23 lung was 99.5%; in the test on NCI-H226 lung it was 104%; with NCI-H322M lung, 101%; in the test on HOP-62 NSCLC, 94.9%; with NCI-H460 lung, 107%; with HOP-92 NSCLC, 104%. In addition, the growth is 79.7% with A549/ATCC NSCLC, 96.5% in the test on 786-0 renal and 103% in the test with COLO 205 colon.
For the molecule `CN(C)c1ncnc2c1ncn2C1CCCCO1` (stereo unspecified), the growth with NCI-H23 lung is 101%; in the test on NCI-H226 lung, 98.5%; with NCI-H322M lung it was 98.9%; in the test on HOP-62 NSCLC, 110%; in the test with NCI-H460 lung, 113%; in the test with HOP-92 NSCLC, 71%. The growth with A549/ATCC NSCLC is 104%; in the test on 786-0 renal it was 99.4%; in the test on COLO 205 colon, 98.3%.
As for `O=C(Nc1nc2c(C(F)(F)F)cccc2s1)c1cc(Cl)ccc1O`, the growth is 3.47% (active) in the test with NCI-H23 lung; -3.02% (active) in the test with NCI-H226 lung; 4.87% (active) in the test with NCI-H322M lung; -7.84% (active) in the test on HOP-62 NSCLC; 2.33% (active) in the test with NCI-H460 lung; -27.8% (active) with HOP-92 NSCLC. Besides, the growth is 3.66% (active) with A549/ATCC NSCLC, 1.42% (active) with 786-0 renal and -69.9% (active) in the test with COLO 205 colon.
In the case of `COc1ccc(C2=NN(C(C)=O)C(c3cccc(Nc4ccnc5cc(Cl)ccc45)c3)C2)cc1` (stereo unspecified), the growth with NCI-H23 lung is 60.7%; in the test with NCI-H226 lung, 74.5%; in the test on NCI-H322M lung, 63.9%; with HOP-62 NSCLC it was 38%; with NCI-H460 lung, 64.9%; in the test with HOP-92 NSCLC, 32.7%. For the same molecule, the results for the growth in the test on A549/ATCC NSCLC, with 786-0 renal and in the test on COLO 205 colon were 45.5%, 58.6% and 19.1%, respectively.
Take `COc1ccc2ncccc2c1Cc1c(OC)ccc2ncccc12`: the growth is 80.1% in the test with NCI-H23 lung; 80% in the test with NCI-H226 lung; 96.6% in the test on NCI-H322M lung; 65% with HOP-62 NSCLC; 82.4% in the test on NCI-H460 lung; 58.1% in the test on HOP-92 NSCLC. Also, the growth was 64.5% in the test on A549/ATCC NSCLC, 89.1% in the test on 786-0 renal and 79.9% in the test on COLO 205 colon.
Take `O=C1CSC(c2ccccc2Cl)N1c1nnc(Cn2nnc3ccccc32)o1` (stereo unspecified): the growth in the test on NCI-H23 lung is 80.6%; in the test on NCI-H226 lung it was 96.1%; in the test with NCI-H322M lung, 80.9%; with HOP-62 NSCLC, 91.9%; with NCI-H460 lung, 88%; with HOP-92 NSCLC, 56.8%. Besides, the growth was 59.9% with A549/ATCC NSCLC, 88.7% in the test with 786-0 renal and 106% in the test on COLO 205 colon.
With `O[N+]1=CC=CCC1=S.On1ccccc1=S.[Zn]`, the growth was -53.1% (active) with NCI-H23 lung; -85.9% (active) in the test with NCI-H226 lung; -87.3% (active) in the test with NCI-H322M lung; -86.8% (active) in the test with HOP-62 NSCLC; -70.5% (active) with NCI-H460 lung; -92.4% (active) in the test on NCI-H522 lung. In addition, the growth with 786-0 renal was -74.2% (active); in the test with COLO 205 colon, -74.9% (active).
Regarding `Cn1cnc([N+](=O)[O-])c1Sc1nc(N)nc2nc[nH]c12`, the growth with NCI-H23 lung is 52.9%; with NCI-H226 lung, 74.1%; in the test on NCI-H322M lung, 77.3%; in the test with HOP-62 NSCLC, 22.8%; in the test with NCI-H460 lung, 20.6%; in the test on HOP-92 NSCLC it was -3.12% (active). The growth is 14.6% in the test on 786-0 renal and 96.9% in the test on COLO 205 colon.
Consider `Cc1ccc(C2=NNC(c3sc(Cl)nc3Cl)C2)cc1` (stereo unspecified), for which the growth with NCI-H23 lung was 91%; in the test with NCI-H226 lung, 84.7%; with NCI-H322M lung, 83.2%; in the test on HOP-62 NSCLC it was 107%; in the test on NCI-H460 lung, 104%; with NCI-H522 lung, 18.1%. For the same molecule, the growth with 786-0 renal was 106%; in the test on COLO 205 colon it was 99.8%.
On to `Cc1cc(Br)c(C)cc1Br`, for which the growth was 97.9% with NCI-H23 lung; 94.4% in the test on NCI-H226 lung; 96.4% with NCI-H322M lung; 99.4% with HOP-62 NSCLC; 114% in the test on NCI-H460 lung; 91.4% in the test with HOP-92 NSCLC. For the same molecule, the growth with 786-0 renal was 101%; with COLO 205 colon it was 110%.
Consider `Cc1cn(C(C=O)OC(C=O)CO)c(=O)[nH]c1=O` (stereo unspecified), for which the growth in the test with NCI-H23 lung is 107%; with NCI-H226 lung, 105%; with NCI-H322M lung, 106%; with HOP-62 NSCLC it was 102%; in the test on NCI-H460 lung, 105%; in the test with HOP-92 NSCLC it was 104%. Moreover, the growth is 107% in the test with 786-0 renal and 109% with COLO 205 colon.
